PubChem BioAssay (NCATS)
A number with no mark means an inactive call. Results filed as inconclusive are left out. Calls of active or inactive are those of the source. Unless noted, calls follow the shape of the dose curve; as a rule, active = well fitted curve in either direction with a large enough effect (not every such curve was filed as active); inconclusive = small, poorly fitted or top-dose-only effect, or another doubt; inactive = flat fitted curve, though single readings scatter.

Tests used:
[1] = biological target: Lysosomal acid glucosylceramidase (Homo sapiens) (UniProt P04062); assay: Glucocerebrosidase-p2 (AID 348; in the data active = potency below about 10 µM; also: potency is read from the fitted curve at half-maximal effect); conditions: purified GBA, blue fluorogenic substrate, 40 min
Sequence of Lysosomal acid glucosylceramidase (Homo sapiens) (P04062 whole entry, looked up): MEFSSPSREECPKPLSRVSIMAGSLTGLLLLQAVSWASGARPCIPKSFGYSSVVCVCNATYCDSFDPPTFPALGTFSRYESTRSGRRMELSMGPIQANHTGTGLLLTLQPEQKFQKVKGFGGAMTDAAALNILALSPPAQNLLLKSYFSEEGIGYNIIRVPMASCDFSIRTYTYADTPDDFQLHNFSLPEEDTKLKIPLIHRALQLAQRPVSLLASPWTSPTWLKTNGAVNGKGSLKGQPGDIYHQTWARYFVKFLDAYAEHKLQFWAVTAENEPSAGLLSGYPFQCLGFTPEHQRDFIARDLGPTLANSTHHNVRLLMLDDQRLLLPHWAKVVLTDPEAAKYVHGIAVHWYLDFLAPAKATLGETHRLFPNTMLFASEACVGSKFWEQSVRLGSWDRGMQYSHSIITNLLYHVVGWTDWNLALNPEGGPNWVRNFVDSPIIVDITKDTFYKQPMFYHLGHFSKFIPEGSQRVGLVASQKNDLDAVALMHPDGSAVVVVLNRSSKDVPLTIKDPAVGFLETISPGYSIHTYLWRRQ
Outline: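 Compounds titrated from 0.6 nM upwards against 0.2 nM enzyme in pH 5.9 citric acid/KH2PO4, taurocholate, tween-20; blue fluorogenic substrate 80 uM, 40 min room temperature, stopped and read Ex 365/Em 440 for AC50.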

[2] = AP1 Signaling Pathway (AID 357); conditions: ME-180 AP-1-bla reporter, EGF-induced, beta-lactamase ratio, 5 h; at 7.69 µM (top of the series) unless noted;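 also: ME-180 reporter cells stimulated with EGF at its EC50 level; % is scaled to controls: 0 for no effect and ±100 for the full control effect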
Outline: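 Modulation of EGF-driven AP-1 transcription was assessed with a beta-lactamase reporter in ME-180 cells. Compound and EC50 EGF were co-incubated 5 hours at 37 °C before 2.5-hour CCF4 loading at room temperature and dual-emission reading.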

[3] = biological target: Cytochrome P450 1A2 (Homo sapiens) (UniProt P05177); assay: p450-cyp1a2 (AID 410; calls by dose curve; also: potency is read from the fitted curve at half-maximal effect;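 as to activity change, negative = inhibition: -100% = full effect of reference inhibitor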); conditions: recombinant CYP1A2, luciferin-ME demethylation, luminescence; series mostly up to 11.4 µM
Sequence of Cytochrome P450 1A2 (Homo sapiens) (P05177 whole entry, looked up): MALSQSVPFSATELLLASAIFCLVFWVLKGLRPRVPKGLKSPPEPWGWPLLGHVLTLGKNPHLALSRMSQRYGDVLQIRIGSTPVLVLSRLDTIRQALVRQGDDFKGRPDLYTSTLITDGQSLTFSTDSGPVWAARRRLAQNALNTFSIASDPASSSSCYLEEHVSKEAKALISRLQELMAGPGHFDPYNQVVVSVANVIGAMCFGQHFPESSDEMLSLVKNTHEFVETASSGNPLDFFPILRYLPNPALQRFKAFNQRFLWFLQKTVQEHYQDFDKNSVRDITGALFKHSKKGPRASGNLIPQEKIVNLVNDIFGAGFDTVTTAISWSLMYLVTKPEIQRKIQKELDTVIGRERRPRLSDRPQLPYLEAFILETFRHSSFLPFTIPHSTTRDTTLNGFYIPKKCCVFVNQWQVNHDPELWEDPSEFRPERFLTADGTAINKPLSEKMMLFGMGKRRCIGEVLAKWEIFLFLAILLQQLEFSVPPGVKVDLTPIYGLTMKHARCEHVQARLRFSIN
Outline: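 20nM CYP1A2 with 100uM Luciferin-ME (at Km) in 100mM KPO4; compound preincubated 10 min, NADPH regeneration added, 60 min at room temperature. Luciferin quantified by luminescence after detection reagent; normalized to 57 uM furafylline.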

[4] = NFAT Signaling Pathway (AID 444); conditions: Jurkat NFAT-bla M1, carbachol, beta-lactamase ratio, 5 h; at 7.69 µM (top of the series) unless noted;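 also: carbachol stimulus at about its EC50 of 1 µM final; % is scaled to controls: 0 for no effect and ±100 for the full control effect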
Outline: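 Jurkat cells carrying an NFAT-driven β-lactamase reporter and co-transfected muscarinic M1 receptor were treated with compound plus carbachol (1 uM final, an EC50 level) for 5 h at 37 °C. CCF4 loading followed for 1 h at RT; 460/530 nm ratio gave %activity.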

[5] = Stat Signaling Pathway (AID 446); conditions: ME-180 SIE beta-lactamase reporter, IL-6 stimulated, 5 h; at 7.69 µM (top of the series) unless noted;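 also: ME-180 cervical cancer cells given 40 pM IL-6 alongside compound; SIE-controlled beta-lactamase reporter measured as 460/530 nm FRET emission ratio; % is scaled to controls: 0 for no effect and ±100 for the full control effect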
Outline: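 Screening format detects activators and inhibitors alike: ME-180 SIE-bla cells stimulated at 40 pM IL-6 for 5 hrs with compound, then dual-emission beta-lactamase read at 405 nm excitation.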

[6] = biological target: Glucocorticoid receptor (Homo sapiens) (UniProt P04150); assay: GR-GFP Redistribution (AID 450;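 active = compounds whose dose series gives a full or clear partial fitted curve of increased nuclear translocation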; also: potency is read from the fitted curve at half-maximal effect); conditions: U2OS GR-GFP nuclear translocation, laser cytometry, 2 h
Sequence of Glucocorticoid receptor (Homo sapiens) (P04150 whole entry, looked up, the tested form may be a part): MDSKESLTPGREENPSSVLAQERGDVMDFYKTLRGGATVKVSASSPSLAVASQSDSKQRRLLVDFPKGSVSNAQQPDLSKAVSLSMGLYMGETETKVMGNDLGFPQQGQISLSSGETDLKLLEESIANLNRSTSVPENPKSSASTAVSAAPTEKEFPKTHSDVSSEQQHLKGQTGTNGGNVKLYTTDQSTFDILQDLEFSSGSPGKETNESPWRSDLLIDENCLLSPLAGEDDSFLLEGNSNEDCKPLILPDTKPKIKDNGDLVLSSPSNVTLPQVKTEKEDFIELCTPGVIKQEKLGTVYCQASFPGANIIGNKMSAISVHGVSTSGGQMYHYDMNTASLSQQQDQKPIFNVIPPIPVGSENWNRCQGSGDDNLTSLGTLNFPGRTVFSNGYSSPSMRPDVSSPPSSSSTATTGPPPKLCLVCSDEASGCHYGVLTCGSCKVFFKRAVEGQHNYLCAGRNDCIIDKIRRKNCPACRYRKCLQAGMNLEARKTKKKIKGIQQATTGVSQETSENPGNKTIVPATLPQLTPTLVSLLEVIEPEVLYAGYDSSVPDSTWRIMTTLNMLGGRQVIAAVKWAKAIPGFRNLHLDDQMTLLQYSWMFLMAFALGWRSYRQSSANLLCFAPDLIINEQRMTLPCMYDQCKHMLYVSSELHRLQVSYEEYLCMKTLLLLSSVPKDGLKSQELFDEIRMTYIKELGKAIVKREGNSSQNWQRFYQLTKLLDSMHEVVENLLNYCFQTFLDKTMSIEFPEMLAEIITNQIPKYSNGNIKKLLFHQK

[7] = biological target: Glucocorticoid receptor (Homo sapiens) (UniProt P04150); assay: GR-EFC Redistribution (AID 451; calls by dose curve; also: potency is read from the fitted curve at half-maximal effect); conditions: CHO-K1 GR-EFC translocation, beta-gal luminescence, 2 h
Outline: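 CHO-K1 cells stably expressing nuclear-localized β-gal enzyme acceptor and GR fused C-terminally to the enzyme donor fragment; ligand-driven nuclear translocation restores β-gal by complementation. Compounds titrated up to 46 uM final, 2 h at 37 °C; luminescence read.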

[8] = biological target: Mitogen-activated protein kinase 10 (Mus musculus) (UniProt Q61831); assay: JNK3 AlphaScreen Assay (AID 530); conditions: JNK3 lysate, c-Jun phosphorylation; series mostly up to 11.4 µM;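 also: kinase came from lysate of stimulated human HepG2 cells; signal reports phosphorylation of biotinylated GST-cJun 1-79 at Ser73 with 10 µM ATP; % is scaled to controls: 0 for no effect and ±100 for the full control effect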
Outline: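 Inhibitors reduce antibody binding to phosphorylated biotin-cJun, lowering AlphaScreen luminescence. Lysates from HepG2 cells pre-activated by IL-1beta plus TNF-alpha supplied JNK3; compounds were titrated.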

[9] = biological target: 3',5'-cyclic-AMP phosphodiesterase 4B (Homo sapiens) (UniProt Q07343); assay: qHTS Assay for Inhibitors of PDE-IV (AID 607; active = well fitted activation curve with a large enough effect in the main read-out, with a control signal flat, not every such curve was filed as active; also: % of control where 0% means no effect); conditions: HEK293 ACTOne CNG channel cells, membrane potential fluorescence; series mostly up to 22.9 µM
Sequence of 3',5'-cyclic-AMP phosphodiesterase 4B (Homo sapiens) (Q07343 whole entry, looked up): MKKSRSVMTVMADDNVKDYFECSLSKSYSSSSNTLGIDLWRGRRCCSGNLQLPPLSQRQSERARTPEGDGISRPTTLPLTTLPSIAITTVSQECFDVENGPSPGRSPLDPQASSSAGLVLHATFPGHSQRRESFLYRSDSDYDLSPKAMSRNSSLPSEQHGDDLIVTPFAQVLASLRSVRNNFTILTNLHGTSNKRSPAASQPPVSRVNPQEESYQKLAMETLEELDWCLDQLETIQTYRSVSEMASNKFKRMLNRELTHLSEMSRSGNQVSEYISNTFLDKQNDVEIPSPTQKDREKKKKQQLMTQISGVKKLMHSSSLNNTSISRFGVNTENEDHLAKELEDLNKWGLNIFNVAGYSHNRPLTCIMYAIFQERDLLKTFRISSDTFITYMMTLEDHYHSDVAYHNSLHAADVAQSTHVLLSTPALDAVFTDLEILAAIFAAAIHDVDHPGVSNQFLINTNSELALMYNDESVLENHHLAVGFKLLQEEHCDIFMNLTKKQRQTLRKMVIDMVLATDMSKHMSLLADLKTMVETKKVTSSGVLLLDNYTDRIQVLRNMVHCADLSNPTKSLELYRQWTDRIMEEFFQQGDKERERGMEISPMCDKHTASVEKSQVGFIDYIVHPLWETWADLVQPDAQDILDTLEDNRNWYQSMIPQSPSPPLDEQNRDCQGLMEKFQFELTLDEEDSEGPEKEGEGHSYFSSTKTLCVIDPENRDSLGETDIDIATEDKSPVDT
Outline: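 The readout is membrane depolarisation from a cAMP-sensing CNG channel, detected with a potential dye at ex 535/em 590. Cells were HEK293-derived (endogenous PDE-IV) at 1000 cells/well, titrated up to 22.9 uM final.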

[10] = biological target: Cytochrome P450 3A4 (Homo sapiens) (UniProt P08684); assay: qHTS Assay for Activators of Cytochrome P450 3A4 (AID 885; active = well fitted curve in the direction sought with a large enough effect; an effect the other way counts as inactive or inconclusive; also: nearly all actives have a fitted effect of over 65% in size); conditions: recombinant CYP3A4, Luciferin-PPXE luminescence, 60 min; series mostly up to 11.4 µM
Sequence of Cytochrome P450 3A4 (Homo sapiens) (P08684 whole entry, looked up): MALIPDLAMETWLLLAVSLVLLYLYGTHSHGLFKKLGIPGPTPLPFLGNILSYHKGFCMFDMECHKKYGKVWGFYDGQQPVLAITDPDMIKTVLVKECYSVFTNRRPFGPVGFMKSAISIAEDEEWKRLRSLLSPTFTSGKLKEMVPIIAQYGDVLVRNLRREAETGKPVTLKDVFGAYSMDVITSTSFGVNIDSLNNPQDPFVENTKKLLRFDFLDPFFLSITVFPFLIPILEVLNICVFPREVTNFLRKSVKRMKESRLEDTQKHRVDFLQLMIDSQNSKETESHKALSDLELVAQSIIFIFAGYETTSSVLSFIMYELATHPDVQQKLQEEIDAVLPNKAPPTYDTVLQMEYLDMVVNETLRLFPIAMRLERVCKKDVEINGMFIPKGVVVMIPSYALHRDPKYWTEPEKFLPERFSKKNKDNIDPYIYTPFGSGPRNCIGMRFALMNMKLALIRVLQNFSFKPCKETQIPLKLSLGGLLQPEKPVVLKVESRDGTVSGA
Outline: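 Steps: enzyme/substrate mix dispensed; compound added, 10 min RT; NADPH regeneration solution added, 60 min RT; luciferin detection buffer stops reaction; 20 min later luminescence measured.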

[11] = biological target: Cytochrome P450 2D6 (Homo sapiens) (UniProt P10635); assay: qHTS Assay for Inhibitors and Substrates of Cytochrome P450 2D6 (AID 891; active = well fitted curve in the direction sought with a large enough effect; an effect the other way counts as inactive or inconclusive; also: nearly all actives have a fitted effect of over 60% in size; also: potency is read from the fitted curve at half-maximal effect); conditions: recombinant CYP2D6, luciferin-ME EGE luminescence; series mostly up to 11.4 µM
Sequence of Cytochrome P450 2D6 (Homo sapiens) (P10635 whole entry, looked up): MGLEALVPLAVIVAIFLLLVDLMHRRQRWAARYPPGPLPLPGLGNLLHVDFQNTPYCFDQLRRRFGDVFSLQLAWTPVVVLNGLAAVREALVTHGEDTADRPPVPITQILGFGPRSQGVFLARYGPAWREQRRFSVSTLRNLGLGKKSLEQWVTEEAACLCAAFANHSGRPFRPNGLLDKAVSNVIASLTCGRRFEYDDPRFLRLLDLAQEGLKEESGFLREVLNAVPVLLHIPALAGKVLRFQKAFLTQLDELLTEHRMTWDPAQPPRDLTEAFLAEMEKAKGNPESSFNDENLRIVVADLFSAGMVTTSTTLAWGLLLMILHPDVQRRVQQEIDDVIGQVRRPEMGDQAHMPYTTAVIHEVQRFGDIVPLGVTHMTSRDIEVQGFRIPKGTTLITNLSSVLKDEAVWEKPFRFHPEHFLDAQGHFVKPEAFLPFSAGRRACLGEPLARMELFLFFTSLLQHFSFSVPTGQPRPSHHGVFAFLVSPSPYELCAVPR
Outline: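 Human CYP2D6 (5 nM) with 30 uM Luciferin-ME EGE (at Km) in 100 mM KPO4, compound preincubated 10 min, then NADPH regeneration system for 60 min at room temperature. Luciferin read by luminescence; normalized to 1.43 uM quinidine.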

[12] = qHTS Assay for Identification of Small Molecule Agonists for Hypoxia Response Element Signaling Pathway (AID 914; active = well fitted activation curve with a large enough effect in the signal ratio, with a control signal flat, not every such curve was filed as active; the % refers to the signal ratio; also: % of control where 0% means no effect); conditions: ME-180 (cervical carcinoma) HRE-bla reporter, beta-lactamase ratio, CoCl2, 17 h; activation: active compounds read high
Outline: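 Compounds in a titration series were added to ME-180 reporter cells alongside an EC50 level of CoCl2. After 17 hours, beta-lactamase activity was read as the 460nm/530nm emission ratio of CCF4, giving AC50 values.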

[13] = biological target: Cytochrome P450 2C19 (Homo sapiens) (UniProt P33261); assay: qHTS Assay for Inhibitors and Substrates of Cytochrome P450 2C19 (AID 899; active = well fitted curve in the direction sought with a large enough effect; an effect the other way counts as inactive or inconclusive; also: potency is read from the fitted curve at half-maximal effect; nearly all actives have a fitted effect of over 60% in size); conditions: recombinant CYP2C19, luciferin-H EGE luminescence; series mostly up to 11.4 µM
Sequence of Cytochrome P450 2C19 (Homo sapiens) (P33261 whole entry, looked up): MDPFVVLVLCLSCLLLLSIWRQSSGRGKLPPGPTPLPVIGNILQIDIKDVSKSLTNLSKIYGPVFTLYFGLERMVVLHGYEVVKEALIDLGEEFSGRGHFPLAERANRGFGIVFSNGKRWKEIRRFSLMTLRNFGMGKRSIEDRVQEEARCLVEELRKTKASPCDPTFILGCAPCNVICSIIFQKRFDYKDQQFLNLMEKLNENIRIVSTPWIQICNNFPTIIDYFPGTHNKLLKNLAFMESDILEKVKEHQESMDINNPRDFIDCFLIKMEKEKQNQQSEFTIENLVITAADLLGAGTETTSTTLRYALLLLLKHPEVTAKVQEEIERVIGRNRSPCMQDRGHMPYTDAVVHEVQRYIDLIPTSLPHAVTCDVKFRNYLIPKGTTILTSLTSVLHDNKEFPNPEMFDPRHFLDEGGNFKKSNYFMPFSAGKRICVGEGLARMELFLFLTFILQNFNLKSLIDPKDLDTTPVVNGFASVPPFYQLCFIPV
Outline: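 NADPH-dependent conversion of Luciferin-H EGE (10uM, at KM) by 5nM enzyme in 50mM KPO4, 60 min at 37C following 10 min compound preincubation. Stopped with luciferin detection buffer; luminescence read after 20 min.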

[14] = Confirmation and Secondary Assay for Modulators of Hemoglobin Beta Chain Splicing at IVS2 654 locus (AID 910; active = well fitted curve in the direction sought with a large enough effect; an effect the other way counts as inactive or inconclusive;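 also: per-well total GFP intensity by laser scanning cytometry after 2-day treatment; % of control where 0% means no effect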); conditions: HeLa EGFP-654 splicing reporter, GFP fluorescence, 48 h; series mostly up to 38.3 µM
Outline: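 HeLa cells stably carrying EGFP interrupted by mutant beta-globin IVS2-654 intron (CMV-driven) were treated with compound for 2 days at 37C; corrected splicing was scored as total peak GFP intensity per well (488 nm excitation, 500-520 nm emission).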

[15] = Confirmation and Secondary Assay for Modulators of Hemoglobin Beta Chain Splicing at IVS2 705 locus (AID 930; active = well fitted curve in the direction sought with a large enough effect; an effect the other way counts as inactive or inconclusive;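 also: HeLa cells stably expressing the EGFP-705 splicing reporter; GFP fluorescence per well restored by corrected splicing of the IVS2-705 intron in EGFP; % of control where 0% means no effect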); conditions: HeLa EGFP-705 splicing reporter, GFP fluorescence, 48 h; series mostly up to 38.3 µM
Outline: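 Assay measures total GFP intensity per well in HeLa EGFP-705 cells after 2 days with compound; mis-splicing normally truncates EGFP, so fluorescence indicates corrected splicing.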

| Structure (SMILES) | Potency [1] | activity change, negative = inhibition [2] [%] | Potency [3] | activity change, negative = inhibition [4] [%] | activity, negative = inhibition [5] [%] | Potency [6] [µM] | Potency [7] [µM] | Potency [8] | Potency [9] | Potency [10] | activity change, negative = inhibition [3] | Potency [11] | activation [12] [%] | Potency [13] | outcome [14] | outcome [15] |
| --- | --- | --- | --- | --- | --- | --- | --- | --- | --- | --- | --- | --- | --- | --- | --- | --- |
| Cc1ccc(N=Nc2ccc(N)cc2C)c(S(N)(=O)=O)c1 | > 11.4 µM | 2.62 | 0.501 µM (active) | 15.6 | -6.29 | > 46 | > 9.22 | inactive | inactive | inactive |  |  |  |  |  |  |
| Cc1cc(C(C)(C)C)c(OCCCN2CCOCC2)c(C(C)(C)C)c1 | > 11.4 µM | 3.87 |  | -12.7 | 0.456 | > 46 | > 9.22 | inactive | inactive | inactive | -17.7% [at 2.29 µM] | 2 µM (active) | 1.57 |  |  |  |
| Oc1ccc2ccccc2c1CN(Cc1c(O)ccc2ccccc12)C1CCCCC1 | > 11.4 µM | 3.63 | 0.631 µM (active) | -9.52 | -14.2 | > 46 | > 9.22 | inactive | inactive |  |  | 0.631 µM (active) |  |  |  |  |
| Cc1ccc(C)c(NC(=O)NCc2ccc(Cl)cc2)c1 | > 11.4 µM | 4.89 | 0.794 µM (active) | -4.37 | 8.15 | > 46 | > 9.22 | inactive | inactive | inactive |  | 3.98 µM (active) |  | 1.58 µM (active) |  |  |
| S=C1SCN(C2CCCCCCCCCCC2)CN1C1CCCCCCCCCCC1 | > 11.4 µM | -6.27 |  | 6.16 | -6.56 | > 46 | > 9.22 | inactive | inactive | inactive | -14.7% [at 2.29 µM] |  | 24.8 |  |  |  |
| CCCn1cnc2c(SCc3ccc(Cl)cc3)nc(N)nc21 | > 11.4 µM | -19.8 | 1.26 µM (active) | -4.9 | -5.52 | > 46 | > 9.22 | inactive | inactive | inactive |  |  |  | 0.501 µM (active) |  |  |
| COc1cc2nncc(SCc3ccc(Cl)c(Cl)c3)c2cc1OC | > 11.4 µM | 0.364 | 0.794 µM (active) | 1.06 | -13.6 | > 46 | > 9.22 | inactive | inactive | inactive |  |  |  | 2.51 µM (active) |  |  |
| Clc1cc2c(c(CSC3=NCN(CC4CC4)CN3)c1)OCOC2 | > 11.4 µM | 5.83 | 3.16 µM (active) | -19.2 | 0.512 | > 46 | > 9.22 | inactive | inactive |  |  | 0.199 µM (active) |  |  |  |  |
| S=C(Nc1ccc2cn[nH]c2c1)Nc1ccc2cn[nH]c2c1 | > 11.4 µM | -15 | 0.126 µM (active) | 19.4 | 1.71 | > 46 | > 9.22 | inactive | inactive |  |  | 2 µM (active) |  |  |  |  |
| CN(C)C(=O)c1ccc(-c2nc(Nc3ccncc3)c3ccccc3n2)cc1 | 3.84 µM (active) | -14.2 | 7.94 µM (active) | -7.95 | -6.09 | > 46 | > 46 | inactive | inactive | inactive |  |  | -8.23 |  | inactive | inactive |
| Clc1ccc2c(N3CCC(CCC4CCN(c5ncnc6cc(Cl)ccc56)CC4)CC3)ncnc2c1 | > 11.4 µM | 0.285 | 3.16 µM (active) | 0.959 | 0.136 | > 46 | > 9.22 | inactive | inactive |  |  | 0.794 µM (active) |  |  |  |  |
| NC(N)=N/N=C(/c1ccccc1)c1ccc(O)cc1O | > 11.4 µM | -6.42 | 3.16 µM (active) | 5.67 | 6.43 | > 46 | > 9.22 | inactive | inactive | inactive |  | 1.26 µM (active) |  |  |  |  |
| CC(C)(CN)CN | > 11.4 µM | 0.738 | inactive | 2.82 | 0.176 | > 46 | > 9.22 | inactive | inactive |  |  | inactive |  |  |  |  |
| CC1=C/C(=C(/c2ccc(O)c(C)c2)c2ccccc2C(=O)O)C=CC1=O | > 11.4 µM | 12.7 | 3.16 µM (active) | -5.21 | 4.74 | > 46 | > 9.22 | inactive | inactive | inactive |  | 1.58 µM (active) |  | 0.0032 µM (active) |  |  |
